# Measurements published in PubChem BioAssay (NCI).
# The panel holds about 83,000 compounds, 20% with a hit somewhere; the sample as a whole holds those more often.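 Method: cells in 96-well plates; compound added at one concentration; 48 h incubation; percent growth measured; values under 10 scored active.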 Values without a mark were called inactive. Calls of active or inactive are those of the source.
# Test system: KM12 colon
# Experiment: NCI-60 one-dose screen, 48 h (100 = growth as untreated, 0 = no growth, -100 = all killed)
# Conditions: 10 µM unless noted
row,SMILES,growth
1,c1c[nH]c(CNC2CCCCC2)c1,98.2%
2,COc1ccc2c(c1)CCCN2c1c2ccccc2nc2ccccc12,5.15% (active)
3,CC/C=C/C/C=C/C/C=C/C/C=C/C/C=C/C/C=C/CCC(=O)Nc1ccn([C@@H]2O[C@H](CO)[C@@H](O)C2(F)F)c(=O)n1,43.5%
4,Cc1ccc2nc(NC(=O)CSc3nc(-c4ccccc4)c(C#N)c(=O)n3Cc3ccccc3)sc2c1,90.6%
5,NNC(=O)c1nc(N)n(-c2ccc(S(N)(=O)=O)cc2)n1,95.5%
6,O=C(CC(SCc1ccccc1)c1ccccc1)c1ccccc1 (configuration not stated),84.8%
7,COC1=C(OC)C(=O)C(OC)=C(OC)C1=O,100%
8,COC(=O)CCC1=C(C)C2=NC1=CC1=NC(=CC3=NC(=Cc4[nH]c(/c(=C(/C)O)c4C)=C2)C(C(C)=O)=C3C)C(C)=C1CCC(=O)OC,104%
9,CC1=CN2C(=O)C3C4=C(CCCC4)SC3N=C2CN1c1c(C)cccc1C (configuration not stated),97.4%
10,O=C(Nc1cccc(Oc2nnc(Cl)c3ccccc23)c1)Nc1ccc(Cl)c(C(F)(F)F)c1,-60.1% (active)
11,CN1CCN(CCCOc2ccc3nc(Nc4ccc(F)c(F)c4)ccc3c2)CC1,11.8%
12,COc1ccccc1NC(=O)N/C(N)=N/c1nc2ccccc2s1,10.4%
13,Cc1ccc(Nc2nc(N)nc(CSCC(=O)NN)n2)cc1,98.1%
14,CC1CC(C(C)(C)C)C(=O)C(C(C)(C)C)C1 (configuration not stated),108%
15,O=C(O)c1ccc2c(c1Cl)C(=O)c1ccccc1C2=O,107%
16,N=c1sc(Cc2ccc(Cl)cc2)cn1CC(=O)c1ccc(F)cc1,39.9%
17,CCCCn1c(=O)c2c(nc3n2CCCN3CCc2ccc(OCC(=O)NCCN(CC)CC)cc2)n(CCCC)c1=O,77.5%
18,COc1ccc(NC(=O)c2nc(-c3cc(OC)c(OC)c(OC)c3)n(-c3cccc4ccccc34)n2)cc1OC,41.3%
19,O=C1CCc2c(sc3[nH]c(=S)n(-c4ccc(OC(F)(F)F)cc4)c(=O)c23)C1,10.8%

row,SMILES,growth
1,C[C@@]1(CCC#N)[C@H]2CC[C@@H]3[C@H]4[C@H](C(=O)/C=C/c5cccnc5)CC[C@]4(C#N)CC[C@@]3(C)[C@]2(C)CC[C@H]1C(=O)/C=C/c1cccnc1,36%
2,Cc1c(C)c2c(c(C)c1OCC(=O)O)CC[C@@](C)(CCC[C@@H](C)CCC[C@@H](C)CCCC(C)C)O2,-73.8% [50 µM] (active)
3,O=C(NCCCNc1cc(-c2cn(-c3ccccc3)nc2-c2cccc(O)c2)ccn1)c1ccc(F)cc1,12%
4,Cn1c(-c2c(N)n(Cc3ccc(C(F)(F)F)cc3)c3nc(C#N)c(C#N)nc23)nc2ccccc21,5.33% (active)
5,Nc1nc(N)c2c(n1)NC(c1ccccc1)C1CCc3ccccc3C1=N2 (configuration not stated),39.1%
6,COc1ccc2[nH]c(O)c(/C=c3/cc4c(c(-c5cc(OC)c(OC)c(OC)c5)n3)=Nc3ccccc3-4)c2c1,52.5%
7,CCOC(=O)c1c2ncccc2n2c(=O)n(-c3ccccc3C)nnc12,119%
8,COc1cccc(C(=O)NCCCNc2cc(-c3cn(-c4ccccc4)nc3-c3cccc(OC)c3)ccn2)c1,43.5%
9,N[C@@H](CCCCNCC(=O)O)C(=O)O,101%
10,CC(CCc1ccc(Cl)c(Cl)c1)NCc1ccc(C(C)(C)C)cc1 (configuration not stated),89.2%
11,O=Cc1ccc(O)c2ncccc12,69.6%
12,CCCCOc1nc2ccccc2cc1C1CNC(=O)c2ccccc2N1 (configuration not stated),23.9%
13,COc1ccc2occ(C3=C(c4c[nH]c5ccccc45)C(=O)N(O)C3=O)c2c1,91.1%
14,N#CC1=C(NC=O)Oc2c(ccc3ccccc23)C1c1ccccc1 (configuration not stated),30.7%
15,Fc1c[c-]c(-c2ccccn2)c(F)c1.[CH3-].[Pt+2].c1ccc(P(C[PH+](c2ccccc2)c2ccccc2)c2ccccc2)cc1,-40.6% (active)
16,N=C1C(c2nc(-c3ccc(Br)cc3)cs2)=C(O)CN1CC1CCCO1 (configuration not stated),86.6%
17,NS(=O)(=O)c1cnccc1Sc1ccncc1S(N)(=O)=O,108%
18,N#Cc1c(-c2ccccn2)[nH]c(=S)[nH]c1=O,102%
